Sampled rows, rich in hits. Any-hit rate of the full collection: about 3.2%.
Coupling enz = counter-screen for Giardia aldolase inhibitors: coupling enzyme system | coupling enzyme system counterscreen, AmpLite Red fluorescence | 0.67% of 290,000 active | AID 2472 | activity change, negative = inhibition, % at 58.2 µM, hits read low; in the data active means activity change below about -30%
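Final compound at 57.5 uM, incubated 10 min at RT with coupling enzyme reagent (glyceraldehyde-3-phosphate), then 20 min with substrate and AmpLite Red detection. Fluorescence read at 525/598 nm; tests interference with the coupling assay, not aldolase inhibition.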
GALK inh = inhibitors of human galactokinase. Purified GALK, Kinase-Glo residual ATP luminescence. Potency, µM (series often up to 57.5 µM), usual class: inhibitors. 0.007% of 270,000 active
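Quantitative HTS: GALK 5 nM, ATP 35 uM, galactose 100 uM, 1 h room temperature, then luciferase-based ATP detection.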
USP2a block = inhibitors of human ubiquitin-specific protease USP2a | O75604 | USP2 core, Ub-CHOP2 coupled fluorogenic reporter, 485/531 | Potency, µM (doses to about 38.3 µM), hits mostly inhibitors | 0.01% of 330,000 active
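USP2 core (10nM final) preincubated 30min RT with compound in 20mM Tris-HCl pH 8.0, 2mM CaCl2, 2mM beta-mercaptoethanol, 0.05% CHAPS; 25nM Ub-CHOP2 plus 25nM reporter substrate added, fluorescence (Ex485/Em531) read after 60min.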
PLK1 PBD inh = PLK1 (human) polo-box domain binding inhibition; AID 720504; Plk1 PBD binding of FITC phosphopeptide, fluorescence polarization; 2.8% of 360,000 active; Potency, µM, usual class: inhibitors; further: series mostly up to about 57 µM; nearly all actives have a fitted effect of over 65% in size
VDR inh = inhibitors of human vitamin D receptor. P11473. VDR-SRC2-3 peptide fluorescence polarization, 2 h. Potency, µM, usual class: inhibitors. 0.93% of 400,000 active
Target sequence (P11473 whole entry, looked up): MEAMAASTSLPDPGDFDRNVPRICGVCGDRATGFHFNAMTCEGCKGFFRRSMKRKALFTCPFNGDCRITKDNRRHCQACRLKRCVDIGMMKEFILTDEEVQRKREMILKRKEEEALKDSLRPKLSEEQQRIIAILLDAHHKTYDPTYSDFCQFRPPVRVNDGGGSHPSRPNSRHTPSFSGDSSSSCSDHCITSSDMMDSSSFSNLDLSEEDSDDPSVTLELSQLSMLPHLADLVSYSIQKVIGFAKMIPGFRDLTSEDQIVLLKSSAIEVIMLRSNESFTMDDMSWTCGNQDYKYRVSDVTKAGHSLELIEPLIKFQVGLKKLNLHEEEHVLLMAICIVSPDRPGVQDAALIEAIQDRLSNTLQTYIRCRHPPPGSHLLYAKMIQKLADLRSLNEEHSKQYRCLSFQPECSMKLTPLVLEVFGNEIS
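FP read-out; VDR + SRC2-3 coactivator peptide; 23 nl compound by pintool; 2 h RT incubation; reagents held at 4 deg C, protected from light.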
USP1-UAF1 inh = blocks the human USP1/UAF1 deubiquitinase complex. recombinant USP1/UAF1, Ub-Rhodamine cleavage fluorescence. 0.23% of 390,000 active. O94782. Potency, µM (titrated, usually from 57.1 µM), actives largely listed as inhibitors; further: nearly all actives have a fitted effect of over 60% in size
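USP1/UAF1 complex at 1 nM was preincubated with compound for 15 min at room temperature, then Ub-Rho substrate (150nM final) was added. Fluorescence (480/540 nm) was read kinetically, 6 reads every 60 seconds.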
Of the large screens only hits and unclear results are named; the others gave an inactive call. Unless noted, the call rests on the fitted dose curve; in most records, active means well fitted curve in the direction sought with a large enough effect; inconclusive means small, poorly fitted or top-dose-only effect, or another doubt; inactive means no such curve, though single readings can be large; an effect the other way counts as inactive or inconclusive.

O=C(/C=C/c1ccccc1)NC(=S)Nc1ncccn1	none
O=c1c2ccccc2nc2n1CCC2	none
O=C(CSc1nnc(COc2ccc(Cl)cc2)o1)N1CCN(c2ccccc2)CC1	PLK1 PBD inh 30µM, VDR inh inconclusive
Cc1nnc(N/N=C/c2ccccc2O)n1N	Coupling enz -31, USP1-UAF1 inh inconclusive
COc1ccc(N(C(C)C(=O)N/N=C/c2ccc(OC(C)C)cc2)S(C)(=O)=O)cc1 (centres undefined)	none
COc1ccccc1NC(=O)C(C)OC(=O)/C=C/c1ccc2ccccc2n1 (centres undefined)	none (no result: Coupling enz, GALK inh)
Cc1nc2c3cc(F)ccc3n(Cc3ccccc3F)c2s1	PLK1 PBD inh inconclusive, VDR inh 50µM
Cc1cc(C)cc(OCC(=O)N(Cc2ccc(C)o2)C2CCS(=O)(=O)C2)c1 (centres undefined)	none (no result: Coupling enz, GALK inh, USP2a block, PLK1 PBD inh)
COc1ccccc1CNC(=O)c1sccc1-c1ccccc1	none
CCOC(=O)c1sc(NC(=O)/C=C/c2ccc(F)cc2)nc1C	PLK1 PBD inh 21.2µM
CCOC(=O)C1=C(O)c2ccccc2C(=O)/C1=C\c1ccc(C)cc1	Coupling enz -51, PLK1 PBD inh 0.67µM, VDR inh inconclusive, USP1-UAF1 inh inconclusive
COC(=O)c1ccccc1NC(=O)COC(=O)CSCC(=O)N1CCOCC1	none
O=C(NC1CCCCC1)c1ccc(S(=O)(=O)N2CCCC2)cc1	none
FC(F)(Cl)c1nnc2ccc(Sc3ccccn3)nn12	PLK1 PBD inh 21µM
CC(=O)N1CCc2c(sc(NC(=O)Cc3ccc(C)cc3C)c2C#N)C1	PLK1 PBD inh 27µM, VDR inh inconclusive
Cc1cccc(NC(=O)CC2S/C(=N/c3nccs3)N(C)C2=O)c1 (centres undefined)	none
COc1ccc(Nc2ncc(C#N)c(N)n2)c(OC)c1	PLK1 PBD inh inconclusive
O=C(Nc1cccnc1Cl)c1cccc(S(=O)(=O)N2CCOCC2)c1	none
Fc1cc(F)c(F)c(SCCc2ccncc2)c1F	PLK1 PBD inh inconclusive, VDR inh 50.1µM (no result: USP2a block)
O=C(Cn1nnc2ccccc2c1=O)N[C@H](C(=O)O)c1ccccc1	PLK1 PBD inh 30µM
Cc1ccc(CNC(=O)CO/N=C/c2ccc3c(c2)OCO3)cc1	PLK1 PBD inh 26.7µM
O=C(COC(=O)c1ccc2c(c1)OCCO2)Nc1cc(Cl)ccc1Cl	none
Cc1nn(-c2ccccc2)c(OC(=O)C(C)C)c1Sc1ccc(Cl)cc1	VDR inh 89µM (no result: Coupling enz, GALK inh, USP2a block, PLK1 PBD inh)
O=C(c1cc(-c2ccco2)nn1-c1cccc(Cl)c1)N1CCCCC1	PLK1 PBD inh 27µM, VDR inh inconclusive
COc1c(C=O)c(O)cc2c1C(=O)c1ccccc1C2=O	VDR inh 7.1µM (no result: Coupling enz, GALK inh, USP2a block, PLK1 PBD inh, USP1-UAF1 inh)
Nc1[nH]c(=O)[nH]c(=O)c1N=Nc1cccc(Cl)c1	none
COC(=O)C1=C(C)N=C2SCCC(=O)N2C1c1cc(Br)ccc1OC (centres undefined)	none
CCNC(=O)c1ccccc1SCC(=O)Nc1ccc(F)cc1	PLK1 PBD inh 9.5µM, VDR inh inconclusive
O=C(Cc1c[nH]c2ccccc12)NCc1ccc(Cl)cc1	none
O=C(NNc1ccccc1)C(=O)N1CCCCC1	none
Cc1ccc(-c2c(C)sc(NC(=O)C3C4CCC(O4)C3C(=O)O)c2C(=O)OC(C)C)cc1 (centres undefined)	PLK1 PBD inh inconclusive
COc1ccc(C2NC(=O)c3ccccc3N2)cc1OC (centres undefined)	none
Cc1cc[n+]2c3c(cccc13)CCC2	PLK1 PBD inh 13.4µM, VDR inh 50.1µM
Oc1cccc2c(NC(=S)Nc3ccc(SC(F)F)cc3)cccc12	Coupling enz -43.5, USP1-UAF1 inh inconclusive
CS(=O)(=O)C1=NSC2=NC(=O)/C(=C\c3ccc(OS(=O)(=O)c4ccccc4)cc3)C(=N)N21	GALK inh inconclusive, PLK1 PBD inh 29.9µM, VDR inh 35.5µM (no result: Coupling enz)
COc1ccc(C(=O)NCCn2cc(SCC(=O)NCc3ccco3)c3ccccc32)cc1	PLK1 PBD inh 3µM
COc1ccc(N(C(C)C(=O)N/N=C/c2ccc(OC)c(OC)c2)S(C)(=O)=O)cc1 (centres undefined)	PLK1 PBD inh 30µM
COc1ccc(S(=O)(=O)NCC2CCC(C(=O)NCc3ccco3)CC2)cc1 (centres undefined)	PLK1 PBD inh 11µM
Cc1ccc(S(=O)(=O)N(C)C(=O)NC(=O)NS(=O)(=O)c2ccccc2)cc1	none
O=C(Cn1ncc(Cl)c(Cl)c1=O)N1CCc2ccccc21	none
COc1ccc2c(C)cc(C)nc2n1	none

Screens as filed in PubChem BioAssay.
